The source of these data is PubChem BioAssay (NCATS).

Results filed as inconclusive are left out. Active and inactive are the calls of the source. Unless noted, the call rests on the fitted dose curve; in most records, active means well fitted curve in the direction sought with a large enough effect; inconclusive means small, poorly fitted or top-dose-only effect, or another doubt; inactive means no such curve, though single readings can be large; an effect the other way counts as inactive or inconclusive.

Experiment [1] has as its target Cytochrome P450 2D6 (Homo sapiens) (UniProt P10635). Put plainly: Cytochrome P450 family 2 subfamily D member 6 (CYP2D6) small molecule antagonists: luciferase biochemical (cell-free) qHTS assay (AID 1645840; active means well fitted curve in the direction sought with a large enough effect in the repeat runs; an effect the other way counts as inactive or inconclusive; further: potency means the concentration at half of the fitted maximal effect; nearly all actives have a fitted effect of over 55% in size). The essentials: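 P450-Glo luminescent screen: recombinant CYP2D6 enzyme–proluciferin substrate mix preincubated with compound 10 min at room temperature, then NADPH regeneration added for 1 h at room temperature. Detection reagent added for 20 min; luciferin light read as relative luminescence units.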

For experiment [2], the target named is Cytochrome P450 2C9 (Homo sapiens) (UniProt P11712). Put plainly: Cytochrome P450 family 2 subfamily C member 9 (CYP2C9) small molecule antagonists: luciferase biochemical (cell-free) qHTS assay (AID 1645842; active means well fitted curve in the direction sought with a large enough effect in the repeat runs; an effect the other way counts as inactive or inconclusive; further: potency means the concentration at half of the fitted maximal effect; nearly all actives have a fitted effect of over 55% in size). The essentials: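 Luminescence, after 20 min with luciferin detection reagent, reflected CYP2C9 turnover during a 1 h NADPH-driven reaction at 37C. Enzyme-substrate mix contained 0.4% bovine serum albumin and was preincubated with compound 10 min at room temperature.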

Experiment [3] in a line: Primary redox qHTS assay for identification of artifact compounds. (AID 1845223).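 Further: 0% = DMSO and 100% = reference compound.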 The essentials:
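Amplex Red (25 uM) and HRP (250 mU/mL) in HBSS, with compounds for 15 min, then 250 uM DTT for 30 min, room temperature, dark. Fluorescence 525/598 nm read; normalized to DMSO and 10 uM DA3003; Hill fit.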
(In general: Quantitative high-throughput screening tests each substance at several concentrations.)

The next experiment deals with PA-1. Put plainly: Primary qHTS to identify gynecologic anti-cancer compounds using libraries of approved drugs and bioactive compounds (AID 1345084). Further: nearly all actives have a fitted effect of over 55% in size. Further: potency means the concentration at half of the fitted maximal effect. On activity change, negative = cytotoxicity: on the % scale 0 is the no-effect control and ±100 the full control effect. Particulars: Gynecologic cancer cell panel viability, ATPlite luminescence, 48 h; series mostly up to 57.5 µM. The essentials:
(§1)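 Cells, 1,000 per well, were allowed to settle for 16 h at 37 C before compound addition. Five concentrations were tested for 48 h, and viability was read by ATPlite luminescence after 15 min at room temperature.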

In a further experiment the test system is Tov-21-G. The description is as above. Particulars: Gynecologic cancer cell panel viability, ATPlite luminescence, 48 h; series mostly up to 57.5 µM. The essentials:
as §1
A general note: Cellular ATP, detected with luciferase, serves as a proxy for viable cell number.

For experiment [4], the target named is Catechol O-methyltransferase (Homo sapiens) (UniProt P21964). Put plainly: Confirmatory Screen for Target Class Profiling of Small Molecule Inhibitors of Methyltransferases (AID 1745852). On activity change, negative = inhibition: on the % scale 0 is the no-effect control and ±100 the full control effect. Conditions: MTase-Glo luminescence, SAH detection, recombinant enzyme; measured here: COMT max response; stronger effect = lower value.
The target in experiment [5] is Guanidinoacetate N-methyltransferase (Homo sapiens) (UniProt Q14353). The description is as above. Conditions: activity change, negative = inhibition: at 57.3 µM (top of the series) unless noted.
Experiment [6] has as its target Nicotinamide N-methyltransferase (Homo sapiens) (UniProt P40261). The experiment is described as above. Conditions: MTase-Glo luminescence, SAH detection, recombinant enzyme; measured here: NNMT max response; stronger effect = lower value.
In experiment [7] the target is Phenylethanolamine N-methyltransferase (Homo sapiens) (UniProt P11086). Described as above. Particulars: MTase-Glo luminescence, SAH detection, recombinant enzyme; measured here: PNMT max response; stronger effect = lower value.
The subject of another experiment is CAOV3. Put plainly: Primary qHTS to identify gynecologic anti-cancer compounds using libraries of approved drugs and bioactive compounds (AID 1345084). Further: nearly all actives have a fitted effect of over 55% in size. Further: potency means the concentration at half of the fitted maximal effect. On activity change, negative = cytotoxicity: on the % scale 0 is the no-effect control and ±100 the full control effect. Conditions: Gynecologic cancer cell panel viability, ATPlite luminescence, 48 h; series mostly up to 57.5 µM. The essentials:
as §1

The next experiment relates to SKOV3. The description is as above. Conditions: Gynecologic cancer cell panel viability, ATPlite luminescence, 48 h; series mostly up to 57.5 µM. The essentials:
as §1

The nature of experiment [8]: qHTS to identify inhibitors of the type 1 interferon - major histocompatibility complex class I in skeletal muscle: primary screen against the NCATS Mechanism Interrogation Plate v5.0 (MIPE) Libary (AID 1347411). Further: potency means the concentration at half of the fitted maximal effect; nearly all actives have a fitted effect of over 65% in size. The essentials:
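Cells were genome-edited human myoblasts carrying a HiBit tag on endogenous HLA-B. They were treated with IFN-beta (4.0 ng/ml) and titrated compounds (top 46 uM) for 24 hrs before lytic HiBiT detection.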

Chain of Cytochrome P450 2C9 (Homo sapiens) (P11712 whole entry, looked up): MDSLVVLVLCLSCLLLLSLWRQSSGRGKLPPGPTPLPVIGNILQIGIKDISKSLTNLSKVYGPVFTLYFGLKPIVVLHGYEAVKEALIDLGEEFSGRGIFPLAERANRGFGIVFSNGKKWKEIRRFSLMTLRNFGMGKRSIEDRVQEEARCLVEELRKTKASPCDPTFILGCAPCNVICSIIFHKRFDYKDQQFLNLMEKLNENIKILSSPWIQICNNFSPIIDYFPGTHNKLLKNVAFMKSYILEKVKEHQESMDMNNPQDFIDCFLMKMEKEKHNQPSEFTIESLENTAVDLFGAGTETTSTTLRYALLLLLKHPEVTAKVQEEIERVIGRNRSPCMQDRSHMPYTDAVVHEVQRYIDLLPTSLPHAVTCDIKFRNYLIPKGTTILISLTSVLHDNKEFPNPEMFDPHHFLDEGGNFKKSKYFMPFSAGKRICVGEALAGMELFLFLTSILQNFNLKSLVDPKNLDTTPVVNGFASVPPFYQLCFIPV
Chain of Nicotinamide N-methyltransferase (Homo sapiens) (P40261 whole entry, looked up): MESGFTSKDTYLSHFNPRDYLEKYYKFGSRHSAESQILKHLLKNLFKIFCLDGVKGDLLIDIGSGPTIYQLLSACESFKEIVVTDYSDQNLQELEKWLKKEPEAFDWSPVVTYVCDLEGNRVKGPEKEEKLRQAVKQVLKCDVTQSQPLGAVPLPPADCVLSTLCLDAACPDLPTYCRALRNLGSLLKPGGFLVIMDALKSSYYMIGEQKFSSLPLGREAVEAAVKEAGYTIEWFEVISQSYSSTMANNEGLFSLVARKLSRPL
Chain of Phenylethanolamine N-methyltransferase (Homo sapiens) (P11086 whole entry, looked up): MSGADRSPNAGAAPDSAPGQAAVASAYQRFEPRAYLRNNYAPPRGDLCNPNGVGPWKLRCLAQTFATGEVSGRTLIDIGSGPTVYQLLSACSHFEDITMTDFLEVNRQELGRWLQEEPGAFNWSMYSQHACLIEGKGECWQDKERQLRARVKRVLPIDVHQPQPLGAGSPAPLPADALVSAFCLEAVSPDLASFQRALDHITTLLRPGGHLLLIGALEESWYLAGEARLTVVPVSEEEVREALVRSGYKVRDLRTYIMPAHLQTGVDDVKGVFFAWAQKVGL
Chain of Catechol O-methyltransferase (Homo sapiens) (P21964 whole entry, looked up): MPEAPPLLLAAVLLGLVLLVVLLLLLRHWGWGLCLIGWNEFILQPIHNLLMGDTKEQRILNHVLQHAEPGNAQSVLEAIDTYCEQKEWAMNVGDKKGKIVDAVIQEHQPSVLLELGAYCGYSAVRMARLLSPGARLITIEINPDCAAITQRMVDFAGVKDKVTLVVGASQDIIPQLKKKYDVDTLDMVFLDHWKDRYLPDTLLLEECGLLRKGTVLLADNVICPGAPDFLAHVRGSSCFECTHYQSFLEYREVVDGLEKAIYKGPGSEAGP
Chain of Cytochrome P450 2D6 (Homo sapiens) (P10635 whole entry, looked up): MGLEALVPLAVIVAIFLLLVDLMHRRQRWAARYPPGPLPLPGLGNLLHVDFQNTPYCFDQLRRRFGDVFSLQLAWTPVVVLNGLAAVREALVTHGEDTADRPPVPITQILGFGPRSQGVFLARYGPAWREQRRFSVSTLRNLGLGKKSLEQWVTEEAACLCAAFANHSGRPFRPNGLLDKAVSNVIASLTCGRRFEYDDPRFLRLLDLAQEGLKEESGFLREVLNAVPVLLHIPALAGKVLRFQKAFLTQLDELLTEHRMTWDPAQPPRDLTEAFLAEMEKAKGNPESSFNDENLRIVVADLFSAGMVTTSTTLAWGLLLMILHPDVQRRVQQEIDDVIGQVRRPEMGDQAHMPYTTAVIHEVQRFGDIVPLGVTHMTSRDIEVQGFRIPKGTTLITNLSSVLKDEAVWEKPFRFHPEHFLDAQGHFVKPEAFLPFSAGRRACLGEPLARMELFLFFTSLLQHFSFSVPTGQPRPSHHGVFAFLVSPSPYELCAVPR

For `CCCc1c(C(C)C)nc(C(C)C)c([C@@H](C)O)c1-c1ccc(F)cc1O`, the Potency in experiment [1] was 2.39 µM (active); in experiment [2], 4.77 µM (active). The Potency entry (in [3]; with PA-1; with Tov-21-G) was “inactive” in each case.
As to `N#Cc1ccc(-c2ccc(NC(=O)Nc3ccc(-c4ccnc5nc[nH]c45)cc3)cc2)cc1`, in experiment [3], the Potency result is “inactive”.
For `CC(C)COc1ccc(CNC(=O)N(Cc2ccc(F)cc2)C2CCN(C)CC2)cc1`, in experiment [1], the Potency is 5.35 µM (active). The Potency result (in experiment [3]; with Tov-21-G) was “inactive” each time.
Take `CCN1CCC[C@@H]1CNC(=O)c1ccc2c(c1)NC(=O)/C(=C/c1ccccc1F)S2`: the Potency in experiment [2] is 12 µM (active). Also, the activity is -24.5% in [4], -32% in experiment [6] and -20.2% in experiment [7]. Further, the activity change, negative = inhibition in [5] is -8.4%. Also, the Potency result with Tov-21-G is “inactive”.
Regarding `CC1(C)CC[C@]2(C(=O)OC3OC(CO)C(O)C(O)C3O)CC[C@]3(C)C(=CCC4[C@@]5(C)CC[C@H](OC6OC(C(=O)O)C(O)C(O)C6O)C(CO)(CO)C5CC[C@]43C)[C@@H]2C1` (stereo partly drawn), the redox activity (% of DA3003) in experiment [3] was 7.5% [at 11.5 µM] (inactive). Moreover, the Potency with PA-1 was 3.16 µM (active). Also, the activity change, negative = cytotoxicity in the experiment with Tov-21-G was -29.8% [at 11.6 µM] (inactive).
With `COc1cc2nc(N3CCN(C)CC3)nc(NC3CCN(Cc4ccccc4)CC3)c2cc1OC`, the activity in experiment [4] was -1.25%; in experiment [6], -9.04%; in [7], 0.903%. Further, the activity change, negative = inhibition in experiment [5] was 9.72%.
Regarding `CCOP(=O)(Cc1ccc(C(=O)Nc2ccc(Br)cc2C#N)cc1)OCC`, the Potency result with CAOV3, in the experiment on PA-1 and in the experiment on Tov-21-G was “inactive” each time.
For `Fc1ccc(C2CCNC[C@H]2COc2ccc3c(c2)OCO3)cc1` (stereo partly drawn), the Potency entry (in experiment [3]; in the experiment with PA-1) was “inactive” throughout.
As to `COC1CC(=O)C23C(=O)NC(CC(C)C)C2C(C)C(C)=CC3/C=C(\C)CCC(O)C1O` (stereo not drawn), the Potency result (in experiment [3]; with SKOV3; with Tov-21-G) was “inactive” throughout.
For the molecule `c1ccc(Cn2c(-c3ccc(OCC(C4CCNCC4)n4c(-c5ccccc5)nc5ccccc54)cc3)nc3ccccc32)cc1` (stereo not drawn), the activity was -14.2% in [4], -61.3% in [6] and -1.77% in [7]. The activity change, negative = inhibition in [5] is -5.98%. For the same molecule, the Potency entry (in experiment [3]; in the experiment with PA-1; in the experiment on Tov-21-G) was “inactive” in each case.
With `N#Cc1ccc2c(c1)CCN(CCC1CCC(NC(=O)c3ccnc4ccccc34)CC1)C2` (stereo not drawn), the Potency entry with CAOV3, with PA-1 and in the experiment with Tov-21-G was “inactive” throughout. In the experiment with SKOV3, the Potency was 22.4 µM (active).
`COC(=O)/C=C/C(=O)N(O)CCCCNCc1ccc(COC(=O)Nc2cccc3ccccc23)cc1`: the Potency in [8] was 13.1 µM (active). In addition, the Potency entry (in experiment [3]; in the experiment on Tov-21-G) was “inactive” throughout.
As for `Cc1ccc2c(Nc3ccc(Cl)cc3)nccc2c1Nc1ncccc1-c1ncnc2nc[nH]c12`, the Potency is 12 µM (active) in experiment [2] and 15.8 µM (active) in the experiment on SKOV3.
Turning to `C=C1C(=O)O[C@H]2[C@H]1[C@@H](OC(=O)/C(C)=C\C)C[C@]1(C)O[C@@H]1[C@H]1O[C@H]1C(=C)[C@H]2O`, the Potency result in [3] is “inactive”. Moreover, the Potency in the experiment on PA-1 was 12.6 µM (active).
